According to PubChem BioAssay (NCI):
About 83,000 compounds went through this panel and 20% of them were active in at least one assay; those are over-represented in the sample as a whole.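 Single-concentration screen, 48 h exposure, 96-well plates. Endpoint: percent growth. Below 10 = active.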 Unmarked numbers belong to inactive results. The source made the active and inactive calls.

How the values were obtained:
Assay in all cases: NCI-60 one-dose screen, 48 h (100 = growth as untreated, 0 = no growth, -100 = all killed)
Details in all cases: 10 µM unless noted
[1] = tested on: T-47D breast
[2] = tested on: BT-549 breast
[3] = tested on: MDA-MB-435 melanoma
[4] = tested on: SW-620 colon
[5] = tested on: MCF7 breast
[6] = tested on: HCT-116 colon
[7] = tested on: HCC-2998 colon
[8] = tested on: KM12 colon

Structure (SMILES)	growth [1]	growth [2]	growth [3]	growth [4]	growth [5]	growth [6]	growth [7]	growth [8]
O=C(Nc1cccc2cccnc12)c1cc(C(=O)c2ccc(Cl)cc2)n2ccc(-c3ccncc3)cc12	95.7%	93.9%	97.6%	90.6%	98.3%	101%	113%	108%
CCN(CC)c1ccc2cc(C(Nc3ccc(Cl)cc3)c3nnnn3C(C)(C)C)c(=O)oc2c1 (stereo not drawn)	71.7%	103%	87.8%	100%	74.2%	92%	105%	88.7%
COc1cc(C(=O)/C=C/c2c(-c3ccc(F)cc3)nc3sccn23)cc(OC)c1OC	19.8%	19.2%	-72.7% (active)	13.7%	-8.44% (active)	23.3%	73.1%	-12.1% (active)
c1cc2ccc1CNCCN1CCNCc3ccc(cc3)Oc3ccc(cc3)CNCCN(CCNCc3ccc(cc3)O2)CCNCc2ccc(cc2)Oc2ccc(cc2)CNCC1	-64.5% (active)	82.1%	-96.3% (active)	-75.5% (active)	-75.4% (active)	-89.7% (active)	-87.8% (active)	-88.6% (active)
c1ccc(-c2nc(N3CCCNCC3)c3nc(-c4ccccc4)oc3n2)cc1	46.9%	95.3%	-85.7% (active)	-77.1% (active)	-66.7% (active)	-74.8% (active)	-88.7% (active)	-74.7% (active)
COc1ccc(NC(=S)NNc2ccc(-c3ccc(OC)c(OC)c3)nn2)cc1	96.4%	98.5%	107%	102%	96.5%	102%	109%	104%
CC1=CCc2ccccc21	96.8%	93.5%	106%	95.6%	90.5%	101%	108%	103%
COc1ccc(-c2c(C)nn3c(NCCN4CCOCC4)cc(C)nc23)cc1OC	88.2%	93.3%	101%	99.4%	95.3%	90%	104%	107%
O=C(N/N=C/c1ccc([N+](=O)[O-])cc1)c1ccc(Br)o1	131%	109%	108%	104%	71.2%	99.4%	107%	126%
CCOC(=O)c1cnc2ccc(Br)cc2c1Nc1cccc(S(N)(=O)=O)c1	81.4%	96.3%	101%	99.2%	93.8%	85.6%	115%	96%
C#C[C@]1(O)CC[C@H]2[C@@H]3CC=C4c5nc(N)sc5CC[C@]4(C)[C@H]3CC[C@@]21C	58.2%	0.196% (active)	15.5%	74.6%	75.2%	33.8%	80.8%	44.7%
O=C(N/N=C/c1c(Cl)cccc1Cl)c1cccc(Nc2ccnc(C(F)(F)F)c2)c1	37%	90.8%	78.9%	99%	66.1%	77.2%	89.1%	108%
C[C@H]1[C@H](C)CC[C@]2(C(=O)O)CC[C@]3(C)C(=CC[C@@H]4[C@@]5(C)C/C(=C/c6ccco6)C(=O)C(C)(C)[C@@H]5CC[C@]43C)[C@H]12	-14.3% [100 µM] (active)	-62.5% [100 µM] (active)	-85.1% [100 µM] (active)	-44.9% [100 µM] (active)	-74.7% [100 µM] (active)	-73% [100 µM] (active)	-81.4% [100 µM] (active)	-73.5% [100 µM] (active)
CCOC(=O)c1cc(C(=O)c2ccc(OC)c(OC)c2)n2ccc(-c3ccccn3)cc12	23.1%	93.6%	70.7%	58.6%	73.3%	99.9%	90.5%	77.4%
C=C(C)[C@@H]1CC[C@]2(C)[C@H](CC[C@@H]3[C@@H]([C@@](C)(O)CCC=C(C)C)CC[C@]32C)[C@@]1(C)CCC(=O)O	17% [100 µM]	-22% [100 µM] (active)	-36.7% [100 µM] (active)	0.938% [100 µM] (active)	7.92% [100 µM] (active)	-39.4% [100 µM] (active)	-37.4% [100 µM] (active)	-55.2% [100 µM] (active)
CC1=C/C(=C(\c2cc(C)c(O)c(C(=O)O)c2)c2c(Cl)cccc2Cl)C=C(C(=O)O)C1=O	98.3%	99.3%	108%	110%	92.7%	105%	110%	103%
CCN(CC)c1ccc2cc(C(Nc3ccc(Br)c(C(F)(F)F)c3)c3nnnn3C(C)(C)C)c(=O)oc2c1 (stereo not drawn)	64.2%	97.3%	99.4%	98.7%	73.8%	93.5%	106%	102%
C=C(C)[C@@H]1CC[C@]2(C(=O)O)CC[C@]3(C)[C@H](CC[C@@H]4[C@@]5(C)C/C(=C/c6ccco6)C(=O)C(C)(C)[C@@H]5CC[C@]43C)[C@@H]12	-8.1% [100 µM] (active)	-67.8% [100 µM] (active)	-75.9% [100 µM] (active)	-34.7% [100 µM] (active)	-53.2% [100 µM] (active)	-74.7% [100 µM] (active)	-78.1% [100 µM] (active)	-96.3% [100 µM] (active)
CCn1cc(-c2cc(-c3ccc(Cl)cc3)nc(N)n2)c(-c2ccc(Br)cc2)n1	48.1%	91.3%	92.8%	99.7%	72.2%	66.3%	92.9%	77.7%
CC[C@@](C)(NC(=O)[C@H](C)NC(=O)CCNC(=O)C(C)(C)NC(=O)[C@H](C)NC(=O)[C@@H]1CCCN1C(=O)[C@@](C)(CC)NC(=O)[C@H](Cc1ccccc1)NC(=O)C1CCCN1C(=O)C(C)(C)NC(=O)C1CCCN1C(=O)C(C)(C)NC(C)=O)C(=O)NCCC(=O)N[C@@H](CC(C)C)C(=O)NC(C)(C)C(=O)NCCC(=O)N[C@@H](CC(C)C)C(=O)NC(C)(C)C(=O)NC(C)(C)C(=O)N[C@@H](CC(C)C)C(=O)NCCC(=O)NCO (stereo partly drawn)	-66.9% (active)	-97.3% (active)	-89.2% (active)	-79.2% (active)	-84.9% (active)	-94.6% (active)	-96.1% (active)	-94.8% (active)
CCOC(=O)C1=C(C(=O)c2ccc(Br)cc2)C(c2ccc(Br)cc2)NC(=S)N1 (stereo not drawn)	94.5%	101%	107%	101%	102%	89.8%	106%	97.5%
COc1cc(-c2cc(-c3ccc(Nc4ncnc5cc(Cl)ccc45)cc3)nc(N3CCCCC3)n2)cc(OC)c1OC	91.3%	84%	106%	97.7%	86.6%	103%	114%	97.8%
O=C(Nc1ccc(CN2CCOCC2)c(C(F)(F)F)c1)c1nc2ccc3[nH]ncc3c2c2c1CCCC2	62.6%	136%	96.6%	99.4%	83.1%	79.4%	116%	83.9%
C=C(C)[C@@H]1CC[C@]2(C(=O)NCCCCCCN(CCCN)CCCN)CC[C@]3(C)[C@H](CC[C@@H]4[C@@]5(C)CC[C@H](OCCCN)C(C)(C)[C@@H]5CC[C@]43C)[C@@H]12	85.3% [100 µM]	118% [100 µM]	89.6% [100 µM]	7.33% [100 µM] (active)	14.5% [100 µM]	12.6% [100 µM]	77.1% [100 µM]	31.5% [100 µM]
CC1(C)CC[C@]2(C(N)=O)CC[C@]3(C)C(=CC[C@@H]4[C@@]5(C)C/C(=C/c6ccncc6)C(=O)C(C)(C)[C@@H]5CC[C@]43C)[C@@H]2C1	-24.8% [100 µM] (active)	-24.9% [100 µM] (active)	-56.3% [100 µM] (active)	-32.1% [100 µM] (active)	-36.6% [100 µM] (active)	-22.7% [100 µM] (active)	-50.4% [100 µM] (active)	-52.3% [100 µM] (active)
C=C(C)[C@@H]1CC[C@]2(C(=O)N3CCN(C)CC3)CC[C@]3(C)[C@H](CC[C@@H]4[C@@]5(C)C/C(=C/c6ccncc6)[C@H](O)C(C)(C)[C@@H]5CC[C@]43C)[C@@H]12	10.8% [100 µM]	-43% [100 µM] (active)	-39.7% [100 µM] (active)	-55.4% [100 µM] (active)	-60.6% [100 µM] (active)	-79.3% [100 µM] (active)	-80.7% [100 µM] (active)	-80.4% [100 µM] (active)
